Sampled rows, rich in hits. Any-hit rate of the full collection: about 2.7%.
MRP-1 activ: MRP-1 activation; H69AR cells + doxorubicin, viability rescue, CellTiter-Glo; viability increase, % at 10 µM; hit rate 0.61% among 140,000; AID 799;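 active = viability gain under doxorubicin at or above a set limit, the compound median plus 3 SD, cut at about 4.7% in these data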;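 note: MRP-1 overexpressing cells given doxorubicin 25 µM after compound pretreatment; 18-22 h compound pretreatment then 72 h with doxorubicin before readout; 0% = doxorubicin-only wells and 100% = vehicle-treated cells without doxorubicin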
MRP reversal: MRP-mediated drug resistance reversal. H69AR cells + 2 uM doxorubicin, CellTiter-Glo, 72 h. differential viability (reversal), % at 10 µM. hit rate 0.04% among 85,000;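 active = viability drop by adding the cancer drug above about 55%, with treated viability meeting a 40% cutoff, limit read from the data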;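 note: viability without doxorubicin minus viability with 2 µM doxorubicin for each compound; larger differential means the compound sensitizes cells more to doxorubicin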
ERa SRC1 inh: blocks coactivator binding to human estrogen receptor alpha. P03372. TR-FRET ER-alpha LBD / SRC-1 peptide, estradiol-bound. inhibition, % at 25.6 µM. hit rate 1.7% among 86,000. AID 629; in the data active = inhibition above about 50%;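 note: 0% = receptor plus peptide control and 100% = peptide only without receptor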
ERa SRC1 pot: enhances coactivator binding to human estrogen receptor alpha. coactivator binding (% of control), % at 25.6 µM. hit rate 1.3% among 86,000. TR-FRET ERalpha-LBD/SRC-Cy5 coactivator binding, 2 h; 100 = basal binding, no effect. AID 639. P03372; in the data active = activity above about 200%;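 note: binding measured in presence of low estradiol as agonist stimulus; 0% = peptide alone without receptor and 100% = receptor with peptide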
ERb SRC1 inh: ER-beta (human) coactivator binding inhibition; inhibition, % at 25.6 µM; AID 633; TR-FRET ER-beta LBD / SRC1-Cy5 peptide binding; receptor agonist-loaded with 1 µM estradiol; Q92731; hit rate 1.3% among 86,000;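 active = compounds whose percent inhibition of the receptor-coactivator binding signal exceeds about 50% in the single-dose screen, limit read from the data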;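 note: 0% = receptor plus peptide wells without compound and 100% = peptide-only wells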
Target sequence (Q92731 whole entry, looked up, the tested form may be a part): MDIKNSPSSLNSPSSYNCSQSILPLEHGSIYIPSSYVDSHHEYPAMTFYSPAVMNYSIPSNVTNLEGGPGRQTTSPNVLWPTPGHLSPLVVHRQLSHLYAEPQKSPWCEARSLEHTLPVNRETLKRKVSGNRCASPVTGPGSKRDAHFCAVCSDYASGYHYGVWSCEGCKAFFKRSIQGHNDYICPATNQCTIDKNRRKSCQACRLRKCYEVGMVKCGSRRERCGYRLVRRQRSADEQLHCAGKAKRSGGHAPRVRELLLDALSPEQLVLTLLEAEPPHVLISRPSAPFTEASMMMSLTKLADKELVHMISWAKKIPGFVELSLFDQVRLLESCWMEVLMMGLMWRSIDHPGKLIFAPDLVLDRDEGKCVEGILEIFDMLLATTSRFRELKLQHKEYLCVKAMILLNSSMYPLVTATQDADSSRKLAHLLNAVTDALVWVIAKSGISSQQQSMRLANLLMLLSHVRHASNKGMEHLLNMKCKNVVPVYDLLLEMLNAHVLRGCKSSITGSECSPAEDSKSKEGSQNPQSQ
* = called active by the depositor; / = no result given; [ ] = remark or other dose.

SMILES	MRP-1 activ	MRP reversal	ERa SRC1 inh	ERa SRC1 pot	ERb SRC1 inh
CCOC(=O)c1ccc(S(=O)(=O)NNC(=O)COc2ccccc2C)cc1	-2	/	/	/	/
COC(=O)C1=C(C)NC(C)=C(C(=O)OC)C1c1ccc2ccccc2n1	-1	-4	-13	92	-3
N#C[C@H]1[C@H](c2ccccc2)[C@](C#N)(C(=O)c2ccccc2)[C@@H]2C=Cc3ccccc3N21	-5	/	/	/	/
C=C(C)C(=O)OC1(C(F)(F)F)Oc2cc(C)ccc2NC1=O (centres undefined)	-1	1	0	79	2
O=C1c2ccccc2C(=O)C1c1ccc2ccccc2n1	-2	-9	52*[fluorescence artefact?]	217*[fluorescence artefact?]	34
CCn1nnc(NC(=O)c2ccc(-c3ccc(Cl)cc3)o2)n1	-2	11	4	96	0
Cc1ccc(NC(=S)NN(C)c2cc(C)nc(C)n2)cc1	-1	/	/	/	/
COc1cccc(-n2nnc3c(=O)n(CC(=O)N4CCCc5ccccc54)cnc32)c1	-1	-2	-2	98	-3
CN(C)/C=C1\C(=O)c2ccc(N(C)C)nc2CC1c1ccccc1 (centres undefined)	/	/	-1	109	7
Cc1cc(N2CCN(C(=O)c3ccco3)CC2)n2nc(C)c(-c3ccccc3)c2n1	-2	7	-28	220*	5
CCSc1nnc(C)c(=O)n1COC(=O)c1ccc(S(=O)(=O)N2CCCC2)cc1	1	/	/	/	/
CCOc1cc(N2CCOCC2)c(OCC)cc1NC(C)C(=O)N1CCC(C)CC1 (centres undefined)	-2	/	/	/	/
Cn1c(=O)c2c(nc(N3CCCCCC3)n2Cc2cccc3ccccc23)n(C)c1=O	-6	64*	0	91	-6
CCc1nnc(NC(=O)c2ccc(-c3ccc(Cl)cc3)o2)s1	7.2*	8	54*[fluorescence artefact?]	274*[fluorescence artefact?]	42
CC1CC(C)(C)NCc2ccccc21 (centres undefined)	-3	3	2	106	88*[fluorescence artefact?]
COc1nc(-c2ccc(Cl)cc2)ccc1-c1noc(-c2ccncc2)n1	/	12	65*[fluorescence artefact?]	369*[fluorescence artefact?]	41
CCN(CC)c1nc(N)c2c(N)nc3c(c2c1C#N)CC(c1ccccc1)O3 (centres undefined)	-1	-1	-5	80	-2
c1ccc(C2(Cn3ccc4ccccc43)OCCO2)cc1	-2	4	99*[fluorescence artefact?]	137	-6
O=C(Nc1nc(-c2ccc3c(c2)OCCO3)cs1)c1ccc(S(=O)(=O)N2CCCCC2)cc1	-1	10	11	269*[fluorescence artefact?]	15
OCCN1CCN(C(c2cccs2)c2ccc3cccnc3c2O)CC1 (centres undefined)	-1	-7	69*[fluorescence artefact?]	131	64*[fluorescence artefact?]
CCN(CC)S(=O)(=O)c1ccc(OC)c(NC(=O)CSc2cc(Cl)ccc2Cl)c1	-2	/	/	/	/
Cc1cccc(C(=O)NNC(=O)c2ccc(-c3ccccc3)cc2)c1	-1	/	/	/	/
COc1ccc(C(=O)OC(C)C(=O)Nc2cc(C(F)(F)F)ccc2Cl)c(OC)c1OC (centres undefined)	-1	/	/	/	/
c1ccc(-c2nccc(-c3ccc(-n4cnc5ccccc54)cc3)n2)cc1	0	3	92*[fluorescence artefact?]	148	63*[fluorescence artefact?]
Oc1ccc(N=C/C=C/c2cccc(Br)c2)cc1-c1nc2ccccc2s1	-5	/	/	/	/
SMILES	MRP-1 activ	MRP reversal	ERa SRC1 inh	ERa SRC1 pot	ERb SRC1 inh
Cn1c(=O)c2c(nc(Oc3ccc4c(c3)OCO4)n2Cc2ccc(F)cc2)n(C)c1=O	-1	/	/	/	/
Cc1ccc(S(=O)(=O)/N=C(\Nc2cc(C)on2)c2ccc(Cl)cc2)cc1	-1	/	/	/	/
CCOC(=O)c1ccccc1-c1csc(NS(=O)(=O)c2ccc(Cl)cc2)n1	0	/	/	/	/
COc1ccccc1-c1nnc(N(C)C(=O)C2CCCO2)s1 (centres undefined)	-1	15	13	90	16
Cc1cccc(NC(=O)Cn2nnc(-c3ccc(CN4CCCC4)cc3)n2)c1C	-1	11	11	204*[fluorescence artefact?]	17
Cc1oc(-c2ccc(Cl)cc2)cc1-c1nn2c(-c3ccco3)nnc2s1	/	-12	46	95	45
COc1ccc(N2C(=O)CC(N3CCC(O)(c4ccc(Br)cc4)CC3)C2=O)cc1 (centres undefined)	-1	10	0	109	3
Cc1ccc(-c2csc3ncnc(OCC(=O)NC(=O)NCc4ccco4)c23)cc1	-1	-25	56*[fluorescence artefact?]	68	38
COc1ccc(-c2nc(C3CCCCC3)no2)cc1OC	0	/	/	/	/
COC(=O)c1ccc(Cl)c(NC(=O)CN(c2ccccc2)S(=O)(=O)c2ccc(OC)cc2)c1	-3	/	/	/	/
CCc1ccccc1NC(=O)CSc1nnc(-c2ccco2)n1N	-1	8	4	120	-1
COc1cc(NC(=O)CSc2nc3ccccc3c(=O)n2C)ccc1NC(=O)c1ccco1	-1	-4	63*	129	50
O=C(Cn1ncn2c(cc3ccccc32)c1=O)NCc1ccco1	-3	-12	57*[fluorescence artefact?]	95	38
CNC(=O)c1cc2c(=O)n3cccc(C)c3nc2n1C	/	-11	19	108	3
Cc1ccc2c(Cl)cc(Cl)c(OCC(=O)NCc3ccco3)c2n1	-1	-13	93*[fluorescence artefact?]	9	84*
COc1cc(/C=c2\s/c(=C(/C#N)C(=O)N3CCCC3)n(-c3ccccc3)c2=O)ccc1O	-1	-10	59*	64	19
Cc1cc(C)cc(OCC(=O)Nc2nonc2NC(=O)COc2cc(C)cc(C)c2)c1	-1	3	82*[fluorescence artefact?]	38	38
CCOc1c(Cl)cc(/C=N/NC(N)=S)cc1OC	-2	/	/	/	/
CCOC(=O)c1nnc(-c2ccccc2)nc1Oc1ccccc1Cl	5.2*	/	/	/	/
CC(C)N(N=Nc1ccc([N+](=O)[O-])cc1)C(C)C	4.7*	/	/	/	/
Cc1ccc(Oc2ccc(NC(=O)c3ccco3)cc2)cc1	-2	9	0	80	6
Cn1c(SCC(=O)NC2CCCCC2)nnc1-c1cc2cc(Cl)ccc2o1	0	9	43	429*[fluorescence artefact?]	25
COc1ccc(CSc2nnc(Cc3sc(-c4ccccc4)nc3-c3ccccc3)o2)cc1	2	-12	-41	438*[fluorescence artefact?]	-18
N#CC(C(=O)Nc1ccccc1)=C1CCCCC1	0	7	-1	90	74*
Cc1ccc(S(=O)(=O)N(Cc2cc3cccc(C)c3[nH]c2=O)c2ccccc2)cc1	1	/	/	/	/
SMILES	MRP-1 activ	MRP reversal	ERa SRC1 inh	ERa SRC1 pot	ERb SRC1 inh
COc1cc(NC(=O)c2cccs2)c(OC)cc1NC(=O)c1ccco1	-2	/	/	/	/
CCOC(=O)c1nnc(-c2ccccc2)nc1NC	-2	/	/	/	/
Cc1ccc(S(=O)(=O)N2CCN(c3nc(C)c4c(c3C#N)CC(C)(C)OC4)CC2)cc1	6.1*	/	/	/	/
Cc1ccccc1-c1nc(CS(=O)(=O)CC(=O)Nc2cc(F)ccc2F)c(C)o1	0	16	-5	743*[fluorescence artefact?]	2
COc1ccc2[nH]c3c(c2c1)CCn1c-3nc2ccccc2c1=O	-2	-4	80*	35	40
N#Cc1nc(COc2ccc(F)cc2)oc1N1CCC(Cc2ccccc2)CC1	5.3*	8	-17	107	-13

Screening data deposited in PubChem BioAssay by several laboratories.
